TSHR agonist: agonists of human thyroid stimulating hormone receptor; P16473; hit rate 0.48% among 73,000; HEK293-CNG-TSHR cells (CNG channel as cAMP sensor), membrane potential dye, cAMP; Potency, µM (highest dose often 57.1 µM), for inactives: at the top dose activation, actives largely listed as activators; active means well fitted activation curve with a large enough effect in the main read-out, with a control signal flat, not every such curve was filed as active; inconclusive means small, poorly fitted or top-dose-only effect, or a change in a side signal; inactive means no such curve, though single readings can be large or run the other way; % of control where 0% means no effect;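 further: the control signal comes from parental cells without the receptor; potency means the concentration at half of the fitted maximal effect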
Target sequence (P16473 whole entry, looked up): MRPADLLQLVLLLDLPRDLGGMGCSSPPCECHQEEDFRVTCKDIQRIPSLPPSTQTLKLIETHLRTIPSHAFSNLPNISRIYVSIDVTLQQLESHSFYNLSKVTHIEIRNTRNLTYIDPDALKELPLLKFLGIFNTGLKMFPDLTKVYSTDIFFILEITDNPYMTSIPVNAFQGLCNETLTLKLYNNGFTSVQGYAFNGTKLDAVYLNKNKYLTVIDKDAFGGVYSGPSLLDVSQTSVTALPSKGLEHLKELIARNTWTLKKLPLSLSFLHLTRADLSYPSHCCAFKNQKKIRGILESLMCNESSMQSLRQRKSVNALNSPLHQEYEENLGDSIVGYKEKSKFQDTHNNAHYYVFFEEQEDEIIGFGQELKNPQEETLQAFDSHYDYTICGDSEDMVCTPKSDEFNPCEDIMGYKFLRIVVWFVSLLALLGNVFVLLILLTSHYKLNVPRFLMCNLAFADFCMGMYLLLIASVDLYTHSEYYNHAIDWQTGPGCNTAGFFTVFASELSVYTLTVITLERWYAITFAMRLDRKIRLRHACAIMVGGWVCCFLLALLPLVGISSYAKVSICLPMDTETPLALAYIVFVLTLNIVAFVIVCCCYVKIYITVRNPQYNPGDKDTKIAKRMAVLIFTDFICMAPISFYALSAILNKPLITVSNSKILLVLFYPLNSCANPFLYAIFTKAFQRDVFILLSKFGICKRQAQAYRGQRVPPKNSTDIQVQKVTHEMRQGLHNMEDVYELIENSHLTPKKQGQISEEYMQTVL
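HEK 293 cells stably expressing TSHR and a modified CNG channel, with CNG-only parental cells as counterscreen, were preloaded 60 min at room temperature with membrane potential dye containing 100 uM RO 20-1724. Compound exposure was 30 min, and depolarization was read as fluorescence at 590 nm.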
Tau filament bind: binds recombinant human tau filaments. AID 596. hit rate 2% among 71,000. P10636. recombinant tau filaments, thioflavin S fluorescence, 15 h; filaments grown with octadecylsulfate alongside compound. Potency, µM (titrated, usually from 57.1 µM), for inactives: at the highest dose activity change, negative = inhibition;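 further: potency means the concentration at half of the fitted maximal effect; on the % scale 0 is the no-effect control and ±100 the full control effect; actives lower thioflavin S fluorescence by blocking filaments or displacing dye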
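Tau 2 uM in ThS buffer dispensed; compound added; 60 uM ODS added (finals 1 uM tau, 30 uM ODS); 15 h 37 C; fluor ex450/em510.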
CRE-bla Fsk: modulators of forskolin-stimulated CRE signaling in CHO cells; hit rate 2.5% among 71,000; Potency, µM (top dose mostly 38.2 µM), for inactives: at the top dose activity change, negative = inhibition, actives largely listed as activators; CHO CRE-bla reporter (cAMP response element driving beta-lactamase), forskolin EC10, beta-lactamase ratio; active means well fitted activation curve with a large enough effect in the signal ratio, with a control signal flat, not every such curve was filed as active; inconclusive means small, poorly fitted or top-dose-only effect, or effect the other way, or a change in a side signal; the % refers to the signal ratio; further: potency means the concentration at half of the fitted maximal effect; % of control where 0% means no effect
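AC50 values, positive or negative, reflect shifts in EC10 NKH 477-induced CRE-bla reporter activity in CHO cells. Incubation lasted 3 h at 37 °C before CCF4 substrate (2 h, room temperature) and ratiometric 460/530 nm reading.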
ERK AVP block: blocks ERK signaling stimulated by vasopressin | HEK293-V1b, vasopressin-stimulated pERK AlphaScreen | hit rate 0.99% among 72,000 | Potency, µM (titrated, usually from 57.5 µM), for inactives: at the top dose activity, negative = inhibition, most hits filed as inhibitors; further: potency means the concentration at half of the fitted maximal effect; on the % scale 0 is the no-effect control and ±100 the full control effect; nearly all actives have a fitted effect of over 55% in size
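Phosphorylated ERK1/2 detected via AlphaScreen bead proximity in lysates of V1b-expressing HEK293 cells given 25 nM vasopressin for 5 min after 30 min compound exposure (37 °C). AC50 from Hill equation; basal DMSO 0%, vasopressin 100%.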
HEK293 cAMP ctrl: raises cAMP in parental HEK293 cells, TSHR agonist counter-screen; hit rate 2.5% among 73,000; Potency, µM (titrated, usually from 57.1 µM), for the others: top-dose activation, most hits filed as activators; parental HEK293 CNG cAMP sensor, membrane potential fluorescence; further: potency means the concentration at half of the fitted maximal effect; % of control where 0% means no effect; nearly all actives have a fitted effect of over 55% in size
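Parental HEK 293 cells stably expressing a modified CNG channel (no TSHR) report cAMP rise as membrane depolarization. Membrane potential dye with 100 uM RO 20-1724 was loaded for 60 min at room temperature, then compound added for 30 min; fluorescence read at 590 nm.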
tau ThS displ: displaces Thioflavin S from human tau filaments | shares compounds with Tau filament bind | recombinant tau filaments, Thioflavin S fluorescence displacement | Potency, µM | hit rate 40% among 60; calls by dose curve
aSyn ThS bind: alpha-synuclein fibril binding by ThS displacement; shares compounds with Tau filament bind; recombinant alpha-synuclein fibrils, ThS fluorescence displacement; Potency, µM; hit rate 40% among 60; AID 937; calls by dose curve
Abeta ThS displ: amyloid beta fibril binding by ThS displacement; shares compounds with Tau filament bind; Abeta1-42 fibrillization, thioflavin S fluorescence, overnight 37 C; Potency, µM; hit rate 50% among 60; AID 956; calls by dose curve
CHO tox 24h: reduces CRE-bla CHO cell viability after 24 hours; 120 tested, under 10 active; activity, negative = viability loss, % at 46.1 µM; shares compounds with CRE-bla Fsk; CRE-bla CHO viability, ATP luminescence, 24 h
CHO tox 40h: CHO cell toxicity at 40 h by ATP luminescence; CRE-bla CHO viability, ATP luminescence, 40 h; shares compounds with CRE-bla Fsk; AID 906; Potency, µM, without a hit: max response, actives largely listed as inhibitors; 120 tested, under 10 active
CREB luc CRC: confirmation of CRE signaling potentiators in HEK293 CREB reporter cells; shares compounds with CRE-bla Fsk; HEK293 CRE-luc2P, NKH477 EC10 potentiation, luminescence, 4 h; Potency, µM (series often up to 38.3 µM), without a hit: top-dose activity, positive = activation, usual class: activators; hit rate 80% among 120; AID 907
Active calls of the source: *; i = inactive; ? = inconclusive; nt = no result given; [ ] = another dose, or the depositor's remark. Sampled rows, rich in hits. Any-hit rate of the full collection: about 7.6%. Unless noted, the call rests on the fitted dose curve; in most records, active means well fitted curve in the direction sought with a large enough effect; inconclusive means small, poorly fitted or top-dose-only effect, or another doubt; inactive means no such curve, though single readings can be large; an effect the other way counts as inactive or inconclusive.

SMILES	TSHR agonist	Tau filament bind	CRE-bla Fsk	ERK AVP block	HEK293 cAMP ctrl	CHO tox 24h	CHO tox 40h	CREB luc CRC	others
COc1ccc(Cc2nccc3cc(OC)c(OC)cc23)cc1OC	?	?	0.158µM*	43.9%	?	?	?	0.708µM*
Nc1nc2ccc(Cl)cc2c2nc(-c3ccco3)nn12	22.5%	21.0%	0.2µM*	?	22.2%	-26.0	?	?
COc1cc(N)ccc1Cc1ccc(N)cc1OC	nt	25.1µM*	-5.0%	?	-1.0%	nt	nt	nt
FC(F)(F)c1nc2ccc(SSc3ccc4nc(C(F)(F)F)[nH]c4c3)cc2[nH]1	-4.3%[11.4 µM]	2.3%[11.4 µM]	3.4%[7.6 µM]	17.3%[11.5 µM]	-9.8%[11.4 µM]	nt	nt	nt
CN(C=O)CP(=O)(O)CN(C)C=O	18.4%	22.3%	15.8µM*	-0.3%	10.7%	nt	nt	nt
COc1cc(OC)c(/C=C2/C(=O)Nc3ccccc32)c(OC)c1	15.1%	-28.9%	?	?	-6.3%	nt	nt	nt	tau ThS displ=i;aSyn ThS bind=i;Abeta ThS displ=i
CN(C)CCCNc1c2c(nc3ccc(Cl)cc13)CCCC2	?	-16.0%[11.4 µM]	0.8%[7.6 µM]	-17.5%[11.5 µM]	?	nt	nt	nt
COc1cc(CCN)ccc1O	nt	-2.6%	-1.9%	?	6.2%	nt	nt	nt
